Records with an inconclusive call do not appear. Entries that show only a call come without a potency. Activity calls are given as the source filed them. The call rests on the fitted dose curve; in most records, active means well fitted inhibition curve with a large enough effect; inconclusive means small, poorly fitted or top-dose-only effect; inactive means no such curve, though single readings can be large or run the other way.
Potency means the concentration at half of the fitted maximal effect.

Chain of N-terminal Xaa-Pro-Lys N-methyltransferase 1 (Homo sapiens) (Q9BV86 whole entry, looked up): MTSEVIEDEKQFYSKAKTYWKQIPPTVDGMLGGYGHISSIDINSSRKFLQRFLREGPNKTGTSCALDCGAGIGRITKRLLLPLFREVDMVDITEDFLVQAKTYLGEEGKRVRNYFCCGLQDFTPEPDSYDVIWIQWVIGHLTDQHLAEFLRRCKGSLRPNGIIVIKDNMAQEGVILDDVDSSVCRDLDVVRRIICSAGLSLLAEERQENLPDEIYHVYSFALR

This experiment has as its target N-terminal Xaa-Pro-Lys N-methyltransferase 1 (Homo sapiens) (UniProt Q9BV86). Kind of experiment: qHTS Assay for Inhibitors of N-terminal methyltransferase 1 (NTMT1): MTaseGlo Assay Confirmatory Screen, Round 1. The settings on record: Recombinant NTMT1, MTase-Glo SAH luminescence; series mostly up to 57.1 µM. The method in brief: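 Luminescence from MTase-Glo conversion of SAH to ATP measured activity after a 30 min RT reaction with 1 µM SPKRIA substrate, 100 µM SAM and 125 nM enzyme. Normalization used no-enzyme and DMSO controls, followed by Hill fitting.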
A general note: qHTS replaces the single test concentration by a dilution series.
Consider `Nc1ccnc2c1ncn2[C@@H]1O[C@H](CO)[C@@H](O)[C@H]1O`, for which the Potency was 17.2 µM (active).
The entry for `COc1cc2c(NC3CCN(C)CC3)cc(N3CCCCN(C)CC3)cc2cc1OCCOCCN(C)C` is “inactive”; for `COc1cc2c(NC3CCN(C)CC3)nc(N3CCCN(C)CC3)nc2cc1OCCCCN` it is 15.3 µM (active); for `Cc1cc(C)c(CNC(=O)c2cc(-c3ccc(CN4CCOCC4)cc3)cc3c2cnn3C2CCCC2)c(=O)[nH]1` it is “inactive”.
For `C[C@@H](Cc1ccccc1)Nc1ncnc2c1ncn2[C@@H]1O[C@H](CO)[C@@H](O)[C@H]1O` the value was “inactive”.
With `CNc1ncnc2c1ncn2[C@@H]1O[C@H](COP(=O)(O)O)[C@@H](O)[C@H]1O`, the Potency result is “inactive”.
On to `CNc1ncnc2c1ncn2[C@@H]1O[C@H](CO)[C@@H](O)[C@H]1O`, for which the Potency entry was “inactive”.
For `Nc1ncnc2c1ncn2[C@@H]1O[C@H](CO)C[C@@H]1O` the value was “inactive”; for `OCCNc1ncnc2c1ncn2[C@@H]1O[C@@H](CO)[C@H](O)[C@@H]1O`, “inactive”.
Regarding `Nc1ncnc2c1nc(Br)n2C1CC(O)C(CO)O1` (stereo not given), the Potency entry was “inactive”.
For `Nc1ncnc2c1ncn2C1CC(O)C(CO)O1` (stereo not given) the value was “inactive”; for `COc1cc2c(NC3CCN(C)CC3)nc(N3CCCN(C)CC3)nc2cc1OCCOCCN(C)C`, “inactive”; for `COCCCCOc1cc2nc(N3CCCN(C)CC3)nc(NC3CCN(C)CC3)c2cc1OC`, “inactive”.
For `CCN(c1cc(C#CCN2CCOCC2)cc(C(=O)NCc2c(C)cc(C)[nH]c2=O)c1C)C1CCC(N(C)CCOC)CC1` (stereo not given) the value was “inactive”; for `OC[C@H]1O[C@H](n2cnc3c(N[C@H]4CCC[C@@H]4O)ncnc32)[C@H](O)[C@@H]1O`, “inactive”.

The values above are taken from PubChem BioAssay AID1347145 (National Center for Advancing Translational Sciences (NCATS), 2019).
